Records with an inconclusive call do not appear. Calls of active or inactive are those of the source. How the source made its calls, unless noted: active means hit-call score of the fitted dose curve at least 0.9, where 1 is the maximum; inconclusive means response in the unintended direction; inactive means score below 0.9.
Columns and labels:
[1] = IUF_NPC1_cytotoxicity_72hr: Cytotoxicity Assessment at 72 hours in the Leibniz Research Institute for Environmental Medicine (IUF) Neural Progenitor Cell Proliferation Assay (NPC1) (AID 2284332);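 further: rising LDH signal means more cytotoxicity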
Outline: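 Cytotoxicity by LDH membrane-integrity assay on medium supernatants, fluorescence via resazurin reduction, after 3-day single exposure of primary hNPC spheres at 37C, pH 7.2-7.6 with growth factors. Fitted upward against baseline.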

[2] = CCTE_Mundy_HCI_iCellGluta_NOG_NeuronCount: CCTE's Neurite Outgrowth Assay in iCellGluta cells for Neuron Count, Mundy Lab (AID 2284340);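 further: cells fixed about 48 h after compound addition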
Outline: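 Neuron count read by automated high-content imaging of Hoechst 33342 and betaIII-tubulin/Alexa Fluor-488 labelling in human iPSC glutamatergic neurons. Activity fitted relative to DMSO.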

[3] = CCTE_Mundy_HCI_iCellGluta_NOG_NeuriteCount: CCTE's Neurite Outgrowth Assay in iCellGluta cells for Neurite Count, Mundy Lab (AID 2284342);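 further: chemical exposure about 48 hours starting 2 hours after plating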
[4] = tested on: SERPINA7 (gene 6906); assay: CCTE_GLTED_hTBG: CCTE's human Thyroxine-binding Globulin (TBG) Inhibition Assay, Great Lakes Toxicology and Ecology Division (GLTED) Lab (AID 2284343);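 further: active chemicals lower fluorescence versus DMSO baseline by displacing probe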
Outline: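 Cell-free displacement of the fluorescent probe ANSA from human thyroxine-binding globulin after 2 h exposure. Read-out at ex 380/em 475 nm; DMSO baseline.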

[5] = CCTE_Padilla_ZF_Score.General: CCTE's 144 Hour Post-fertilization zebrafish Assay Score for General Malformation, Padilla Lab (AID 2284411; active means hit-call score of the fitted dose curve at least 0.9, where 1 is the maximum; inactive means score below 0.9)
Outline: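 Malformation, death and hatching were scored at 6 dpf by two blinded observers under a stereo microscope. Embryos were dosed singly from 6-8 hpf in sealed plates of 10% Hanks' at 26C and rinsed on 5 dpf; DMSO baseline.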

[6] = CCTE_Deisenroth_DEVTOX-GLR_legacy_CellCount: (Legacy) Viability Assessment in CCTE's DevTox GLR-Endo Assay, Deisenroth Lab (AID 2284331; active means hit-call score of the fitted dose curve at least 0.9, where 1 is the maximum; inactive means score below 0.9); settings: actives raise or lower the signal
Outline: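 Seed RUES2-GLR 24 h; differentiate 48 h, dosing at 0 and 24 h; fix, stain nuclei; image 5 fields/well; count nuclei. Conc. 1 nM - 200 uM, single technical replicate, n=4 experiments; bidirectional fit vs 0.2% DMSO.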

[7] = tested on: SRY-box transcription factor 17 (SOX17) Protein Expression, Deisenroth Lab, SOX17 (gene 64321); assay: CCTE_Deisenroth_DEVTOX-GLR_legacy_Sox17: (Legacy) CCTE's DevTox GLR-Endo Assay Evaluation of SRY-box transcription factor 17 (SOX17) Protein Expression, Deisenroth Lab (AID 2284341; active means hit-call score of the fitted dose curve at least 0.9, where 1 is the maximum; inactive means score below 0.9); settings: actives raise or lower the signal
Outline: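 Using the RUES2-GLR line, compounds are tested as 10-point series during 48-h defined-media differentiation. Sox17 reporter fluorescence per cell determines positivity; endpoint is percentage positive, analysed bidirectionally versus DMSO baseline.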

[8] = tested on: SRY-box transcription factor 2 (SOX2) Protein Expression, Deisenroth Lab, SOX2 (gene 6657); assay: CCTE_Deisenroth_DEVTOX-GLR_legacy_Sox2: (Legacy) CCTE's DevTox GLR-Endo Assay Evaluation of SRY-box transcription factor 2 (SOX2) Protein Expression, Deisenroth Lab (AID 2284346; active means hit-call score of the fitted dose curve at least 0.9, where 1 is the maximum; inactive means score below 0.9)
Outline: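 Percent Sox2-positive cells was scored by high-content imaging of 5 fields per well. Positivity cutoff was 5x BMAD over the directed endoderm control, and the DMSO median was subtracted. Cells were RUES2-GLR, dosed twice at 24-h intervals over 48 h of differentiation (1 nM-200 uM).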

[9] = tested on: SRY-box transcription factor 2 (SOX2) Protein Expression, Deisenroth Lab, SOX2 (gene 6657); assay: CCTE_Deisenroth_DEVTOX-GLR_Endo_SOX2: CCTE's DevTox GLR-Endo Assay Evaluation of SRY-box transcription factor 2 (SOX2) Protein Expression, Deisenroth Lab (AID 2284412)
Outline: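 Endpoint is percent SOX2-positive cells (SOX2+ count/total cells) minus 0.2% DMSO control, from high-content imaging of fixed, nuclear-stained RUES2-GLR cells. Dosing twice at 24 h intervals over 48 h differentiation, 1 nM–200 uM in 10 points.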

[10] = tested on: SRY-box transcription factor 17 (SOX17) Protein Expression, Deisenroth Lab, SOX17 (gene 64321); assay: CCTE_Deisenroth_DEVTOX-GLR_Endo_SOX17: CCTE's DevTox GLR-Endo Assay Evaluation of SRY-box transcription factor 17 (SOX17) Protein Expression, Deisenroth Lab (AID 2284413; active means hit-call score of the fitted dose curve at least 0.9, where 1 is the maximum; inactive means score below 0.9)
Outline: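 RUES2-GLR human pluripotent cells were seeded 24 h, then differentiated toward endoderm for 48 h with two chemical exposures 24 h apart (10-point series, 1 nM - 200 uM). Nuclei-stained fixed cells were imaged; endpoint is percent change in SOX17+ cells versus 0.2% DMSO.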

[11] = tested on: Brachyury (BRA) Protein Expression, TBXT (gene 6862); assay: CCTE_Deisenroth_DEVTOX-GLR_Endo_BRA: CCTE's DevTox GLR-Endo Assay Evaluation of Brachyury (BRA) Protein Expression, Deisenroth Lab (AID 2284417; active means hit-call score of the fitted dose curve at least 0.9, where 1 is the maximum; inactive means score below 0.9)
Outline: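 Percent BRA+ (mesoderm) RUES2-GLR cells after 48 h differentiation with two exposures, 1 nM - 200 uM; 0.2% DMSO control subtracted.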

[12] = CCTE_Padilla_ZF_Score.Craniofacial: CCTE's 144 Hour Post-fertilization zebrafish Assay Score for Craniofacial Malformation, Padilla Lab (AID 2284405; active means hit-call score of the fitted dose curve at least 0.9, where 1 is the maximum; inactive means score below 0.9)
Outline: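 Craniofacial defects were scored at 6 dpf by two blinded observers using stereomicroscopy. Exposure of wild-type embryos began at 6–8 hpf in sealed wells of 10% Hanks' solution at 26C, with chemical removed by rinsing at 5 dpf.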

[13] = CCTE_Padilla_ZF_Score.Edema: CCTE's 144 Hour Post-fertilization zebrafish Assay Score for Edema Malformation, Padilla Lab (AID 2284406; active means hit-call score of the fitted dose curve at least 0.9, where 1 is the maximum; inactive means score below 0.9)
Outline: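 Edema scored at 6 dpf by two blinded observers under a stereo microscope, in single outbred wild-type larvae exposed from 6-8 hpf in sealed wells (Hanks', 26C, 14:10 h light) and chemical-free after a 5 dpf rinse.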

[14] = CCTE_Padilla_ZF_Score.Spine: CCTE's 144 Hour Post-fertilization zebrafish Assay Score for Spine Malformation, Padilla Lab (AID 2284407; active means hit-call score of the fitted dose curve at least 0.9, where 1 is the maximum; inactive means score below 0.9)
Outline: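 Spine malformation scored at 6 dpf by two independent blinded observers under stereomicroscope, after static sealed exposure from 6–8 hpf at 26C in Hanks' solution with rinse on 5 dpf. Positive-direction fit against DMSO control.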

[15] = CCTE_Padilla_ZF_Score.Swim_bladder: CCTE's 144 Hour Post-fertilization zebrafish Assay Score for Swim Bladder Malformation, Padilla Lab (AID 2284408; active means hit-call score of the fitted dose curve at least 0.9, where 1 is the maximum; inactive means score below 0.9)
Outline: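 Swim bladder inflation scored at 6 dpf by two blinded observers under a stereo microscope. Exposure ran from 6–8 hpf in sealed wells of 10% Hanks' at 26C, with rinsing at 5 dpf; DMSO served as baseline.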

[16] = CCTE_Padilla_ZF_Score.Position: CCTE's 144 Hour Post-fertilization zebrafish Assay Score for Position, Padilla Lab (AID 2284409; active means hit-call score of the fitted dose curve at least 0.9, where 1 is the maximum; inactive means score below 0.9)
Outline: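 Wild-type zebrafish embryos (with chorions) exposed singly from 6–8 hpf in sealed wells of Hanks' solution at 26C, rinsed at 5 dpf. At 6 dpf, blinded assessors scored abnormal water-column position by brightfield stereomicroscopy, relative to DMSO.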

[17] = CCTE_Padilla_ZF_Score.Living: CCTE's 144 Hour Post-fertilization zebrafish Assay Score for Viability, Padilla Lab (AID 2284410; active means hit-call score of the fitted dose curve at least 0.9, where 1 is the maximum; inactive means score below 0.9;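 further: larval death at 6 dpf judged by absent heartbeat or coagulation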)
Outline: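 Mortality at 6 dpf, judged as absent heartbeat or coagulation by two blinded observers, after sealed static exposure beginning at 6–8 hpf at 26C. Larvae were rinsed free of chemical at 5 dpf, and activity was fitted relative to DMSO.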

[18] = CCTE_Padilla_ZF_Score.Tail: CCTE's 144 Hour Post-fertilization zebrafish Assay Score for Tail Malformation, Padilla Lab (AID 2284414; active means hit-call score of the fitted dose curve at least 0.9, where 1 is the maximum; inactive means score below 0.9)
Outline: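 Tail malformations were scored at 6 dpf by two blinded assessors under a stereo microscope. Chorionated embryos had been exposed from 6-8 hpf in sealed wells of 10% Hanks' at 26 C, then rinsed free of chemical at 5 dpf.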

[19] = CCTE_Padilla_ZF_Score.Blood_pooling: CCTE's 144 Hour Post-fertilization zebrafish Assay Score for Blood Pooling, Padilla Lab (AID 2284415; active means hit-call score of the fitted dose curve at least 0.9, where 1 is the maximum; inactive means score below 0.9)
Outline: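 Blood pooling was scored at 6 dpf under a stereo microscope by two blinded assessors, fitted upward against DMSO. Single embryos were dosed at 6–8 hpf in 10% Hanks', kept sealed at 26C (14:10 h cycle) and rinsed at 5 dpf.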

[20] = CCTE_Padilla_ZF_Score.Any: CCTE's 144 Hour Post-fertilization zebrafish Assay Score for Any Mortality or Malformation, Padilla Lab (AID 2284416; active means hit-call score of the fitted dose curve at least 0.9, where 1 is the maximum; inactive means score below 0.9)
Outline: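 Wild-type zebrafish embryos with chorions, one per well in 10% Hanks' from 6–8 hpf, dosed in sealed plates at 26 C, 14:10 h light:dark; rinsed at 5 dpf; blinded scoring at 6 dpf for death or malformation, versus DMSO.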

## COCCc1ccc(OCC(O)CNC(C)C)cc1 (stereo not drawn)
[1]
  outcome: inactive
[2]
  outcome: inactive
[3]
  outcome: inactive

## O=C(CC(=O)c1ccccc1)c1ccccc1
[4]
  AC50: 8.66 µM (active)

## CCN(CC)C(=O)N(CC)CC
[5]
  outcome: inactive

## c1ccc(Oc2ccccc2)cc1
[5]
  outcome: inactive

## CCCCCCC(CO)CCCC (stereo not drawn)
[4]
  AC50: 24.2 µM (active)

## CS(=O)(=O)OCCCCOS(C)(=O)=O
[6]
  AC50: 14.6 µM (active)
[7]
  AC50: 47.3 µM (active)
[8]
  AC50: 77 µM (active)
[9]
  outcome: inactive
[10]
  AC50: 44.5 µM (active)
[11]
  AC50: 100 µM (active)

## c1ccc(CCc2ccccc2)cc1
[5]
  outcome: inactive

## O=C(Nc1ccc2c(O)c(N=Nc3ccc(N=Nc4ccc(S(=O)(=O)O)cc4)cc3)c(S(=O)(=O)O)cc2c1)c1ccccc1
[4]
  AC50: 16.6 µM (active)

## OCc1cccc(Oc2ccccc2)c1
[4]
  AC50: 27.4 µM (active)

## O=CCc1ccccc1
[4]
  AC50: 14.2 µM (active)

## C=Cc1ccncc1
[5]
  AC50: 22.6 µM (active)

## CN(c1nccc(=O)[nH]1)C1CCN(c2nc3ccccc3n2Cc2ccc(F)cc2)CC1
[5]
  outcome: inactive

## Clc1ccc(C(c2ccccc2Cl)C(Cl)Cl)cc1 (stereo not drawn)
[4]
  AC50: 1.79 µM (active)

## CCCCC(CC)COC(=O)c1ccc(O)cc1 (stereo not drawn)
[4]
  AC50: 5.72 µM (active)

## COc1ccc(CCN2CCC(Nc3nc4ccccc4n3Cc3ccc(F)cc3)CC2)cc1
[5]
  AC50: 0.439 µM (active)

## COCCOCCOCCO
[1]
  outcome: inactive
[2]
  outcome: inactive
[3]
  outcome: inactive

## O=C(c1ccccc1)C(O)c1ccccc1 (stereo not drawn)
[4]
  AC50: 15.9 µM (active)

## N[C@@H](Cc1cc(I)c(Oc2cc(I)c(O)c(I)c2)c(I)c1)C(=O)O
[4]
  AC50: 0.0273 µM (active)

## CC1(C)C2=CCCC(C)(C)[C@]23CC[C@H]1C3
[5]
  outcome: inactive

## COc1ccc(N=Nc2cc(C)c(N=Nc3ccc(S(=O)(=O)O)cc3)cc2OC)cc1
[4]
  AC50: 35.5 µM (active)

## C[C@@H]1CCN(C(=O)[C@H](CCCN=C(N)N)NS(=O)(=O)c2cccc3c2NC[C@H](C)C3)[C@@H](C(=O)O)C1
[5]
  outcome: inactive

## Oc1ccc2cc(SSc3ccc4cc(O)ccc4c3)ccc2c1
[4]
  AC50: 0.423 µM (active)

## C=C(C)C(=O)OCCOCCOCCOC(=O)C(=C)C
[5]
  outcome: inactive

## CC(C)CCCCCCCCCCCCCCC(=O)O
[4]
  AC50: 5.3 µM (active)

## CCCCCC(C=O)=Cc1ccccc1
[5]
  outcome: inactive

## BrCc1cccc(Oc2ccccc2)c1
[4]
  AC50: 23.3 µM (active)

## FC(F)(F)COCC(F)(F)F
[12]
  outcome: inactive
[13]
  outcome: inactive
[14]
  outcome: inactive
[15]
  outcome: inactive
[16]
  outcome: inactive
[17]
  outcome: inactive
[5]
  outcome: inactive
[18]
  outcome: inactive
[19]
  outcome: inactive
[20]
  outcome: inactive

## CN(C)CCOC(C)(c1ccccc1)c1ccccn1 (stereo not drawn)
[1]
  outcome: inactive
[2]
  outcome: inactive
[3]
  outcome: inactive

## C=C(C)C(=O)OCCOCCOCCOCCOC(=O)C(=C)C
[5]
  outcome: inactive

## C=C[Si]1(C)O[Si](C)(C=C)O[Si](C)(C=C)O[Si](C)(C=C)O1 (stereo not drawn)
[4]
  outcome: inactive

## Cc1ccc(S(=O)(=O)Oc2ccc(N=Nc3ccc(-c4ccc(N=Nc5c(O)ccc6cc(S(=O)(=O)O)cc(S(=O)(=O)O)c56)c(C)c4)cc3C)cc2)cc1
[4]
  AC50: 3.93 µM (active)

## Oc1c(Cl)cc(Cl)c(Cl)c1Cc1c(O)c(Cl)cc(Cl)c1Cl
[1]
  outcome: inactive

## O=[N+]([O-])c1ccc(O)cc1C(F)(F)F
[4]
  AC50: 28.2 µM (active)
